Common to all, as to assay: DAPPL (digital affinity profiling via proximity ligation, sequencing); 10 mM Tris-HCl pH 7.5, 50 mM NaCl, 1 mM DTT, 4% glycerol, room temperature, 30 min; GST-TFs on glutathione beads, 16-mer random dsDNA library, 0.1% formaldehyde crosslink after washing; high values mean tight binding
One test has as its target T1, FEV (Homo sapiens, UniProt Q99581 1-238).
T1 sequence: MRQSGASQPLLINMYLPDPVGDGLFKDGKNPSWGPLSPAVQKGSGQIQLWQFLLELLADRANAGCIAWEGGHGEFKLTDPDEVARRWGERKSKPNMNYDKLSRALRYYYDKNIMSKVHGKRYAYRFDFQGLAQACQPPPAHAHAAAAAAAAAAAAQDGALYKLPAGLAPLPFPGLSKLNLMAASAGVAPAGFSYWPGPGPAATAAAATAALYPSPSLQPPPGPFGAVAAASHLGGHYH
Conditions: protein: recombinant; tags: N-terminal GST; dsDNA, one strand shown. The procedure, abridged:
(§1)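 Binding signal is each hexamer's read frequency for a factor divided by its frequency in the tag-only sample. The factors were GST-fused human transcription factors from yeast, captured on glutathione beads, DNA-barcoded and pooled with that sample. Pools were incubated with 200 nmole of a random double-stranded 16-mer DNA library in Tris/NaCl/DTT/glycerol buffer at room temperature for 30 min, then washed, crosslinked with 0.1% formaldehyde, proximity-ligated with BsaI/T4 ligase (1 h, 37 °C), PCR-amplified and sequenced on an Illumina NextSeq500.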

In the next test the target is ETV5 (Homo sapiens, UniProt P41161 1-510). Conditions: protein: recombinant; tags: N-terminal GST; dsDNA, one strand shown. The procedure, abridged: as §1
For a further test, the target named is HSF1 (Homo sapiens, UniProt Q00613 1-529). The note with it: protein: recombinant; tags: N-terminal GST; chain copies: 3; dsDNA, one strand shown. Summed up:
as §1

The next test deals with T2, SPIC (Homo sapiens, UniProt Q8N5J4 1-248).
T2 sequence: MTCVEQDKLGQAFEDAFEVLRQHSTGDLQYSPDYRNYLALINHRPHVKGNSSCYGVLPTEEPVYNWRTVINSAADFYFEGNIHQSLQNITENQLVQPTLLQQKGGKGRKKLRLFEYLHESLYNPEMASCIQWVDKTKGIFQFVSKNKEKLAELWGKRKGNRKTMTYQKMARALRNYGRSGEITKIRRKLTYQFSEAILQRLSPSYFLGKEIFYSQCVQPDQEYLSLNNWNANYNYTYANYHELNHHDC
The note with it: protein: recombinant; tags: N-terminal GST; dsDNA, one strand shown. Summed up:
as §1

Another test deals with ELF4 (Homo sapiens, UniProt Q99607 1-663). Conditions: protein: recombinant; tags: N-terminal GST; dsDNA, one strand shown. The procedure, abridged:
as §1

The next test addresses T3, ETV2 (Homo sapiens, UniProt O00321 1-342).
T3 sequence: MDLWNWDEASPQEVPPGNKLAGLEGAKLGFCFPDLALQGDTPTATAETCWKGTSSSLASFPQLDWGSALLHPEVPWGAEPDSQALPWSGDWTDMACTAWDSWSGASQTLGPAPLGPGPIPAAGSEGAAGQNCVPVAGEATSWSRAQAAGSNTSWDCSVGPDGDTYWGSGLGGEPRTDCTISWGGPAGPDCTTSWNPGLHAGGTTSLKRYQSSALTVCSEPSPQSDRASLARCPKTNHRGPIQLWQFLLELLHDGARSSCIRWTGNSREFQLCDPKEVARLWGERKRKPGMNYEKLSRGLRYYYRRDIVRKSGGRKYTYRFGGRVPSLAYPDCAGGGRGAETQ
Conditions: protein: recombinant; tags: N-terminal GST; dsDNA, one strand shown. The procedure, abridged:
as §1

The target in the next test is T4, ELF3 (Homo sapiens, UniProt P78545 1-371).
T4 sequence: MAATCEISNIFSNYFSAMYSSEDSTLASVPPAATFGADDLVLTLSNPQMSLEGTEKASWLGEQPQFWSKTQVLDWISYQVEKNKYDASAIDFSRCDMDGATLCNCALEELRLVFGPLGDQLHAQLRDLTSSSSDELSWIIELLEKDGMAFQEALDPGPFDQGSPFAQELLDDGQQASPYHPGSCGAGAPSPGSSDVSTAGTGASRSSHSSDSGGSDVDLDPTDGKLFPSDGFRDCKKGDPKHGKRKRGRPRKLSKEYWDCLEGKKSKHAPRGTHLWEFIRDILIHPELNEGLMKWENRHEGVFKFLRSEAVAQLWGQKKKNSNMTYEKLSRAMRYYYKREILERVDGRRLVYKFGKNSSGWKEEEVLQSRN
Conditions: protein: recombinant; tags: N-terminal GST; dsDNA, one strand shown. Summed up: as §1

The target in a further test is ETV1 (Homo sapiens, UniProt P50549 1-477). The note with it: protein: recombinant; tags: N-terminal GST; dsDNA, one strand shown. Summed up:
as §1

The next test deals with CRX (Homo sapiens, UniProt O43186 1-299). Conditions: protein: recombinant; tags: N-terminal GST; dsDNA, one strand shown. The procedure, abridged:
as §1

For a further test, the target named is T5, ELK4 (Homo sapiens, UniProt P28324-2 1-405).
T5 sequence: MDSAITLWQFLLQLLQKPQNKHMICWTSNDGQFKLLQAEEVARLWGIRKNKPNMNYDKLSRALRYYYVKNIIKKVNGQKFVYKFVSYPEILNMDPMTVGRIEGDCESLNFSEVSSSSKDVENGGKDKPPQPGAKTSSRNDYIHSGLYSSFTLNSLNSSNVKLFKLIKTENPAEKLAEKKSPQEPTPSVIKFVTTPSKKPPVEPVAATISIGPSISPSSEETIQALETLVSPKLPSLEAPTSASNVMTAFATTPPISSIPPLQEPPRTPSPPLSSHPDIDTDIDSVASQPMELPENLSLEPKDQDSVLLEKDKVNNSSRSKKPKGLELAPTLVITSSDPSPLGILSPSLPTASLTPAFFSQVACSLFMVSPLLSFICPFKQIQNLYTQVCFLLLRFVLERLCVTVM
The note with it: protein: recombinant; tags: N-terminal GST; dsDNA, one strand shown. The procedure, abridged:
as §1

ELF4, sequence (Q99607 whole entry): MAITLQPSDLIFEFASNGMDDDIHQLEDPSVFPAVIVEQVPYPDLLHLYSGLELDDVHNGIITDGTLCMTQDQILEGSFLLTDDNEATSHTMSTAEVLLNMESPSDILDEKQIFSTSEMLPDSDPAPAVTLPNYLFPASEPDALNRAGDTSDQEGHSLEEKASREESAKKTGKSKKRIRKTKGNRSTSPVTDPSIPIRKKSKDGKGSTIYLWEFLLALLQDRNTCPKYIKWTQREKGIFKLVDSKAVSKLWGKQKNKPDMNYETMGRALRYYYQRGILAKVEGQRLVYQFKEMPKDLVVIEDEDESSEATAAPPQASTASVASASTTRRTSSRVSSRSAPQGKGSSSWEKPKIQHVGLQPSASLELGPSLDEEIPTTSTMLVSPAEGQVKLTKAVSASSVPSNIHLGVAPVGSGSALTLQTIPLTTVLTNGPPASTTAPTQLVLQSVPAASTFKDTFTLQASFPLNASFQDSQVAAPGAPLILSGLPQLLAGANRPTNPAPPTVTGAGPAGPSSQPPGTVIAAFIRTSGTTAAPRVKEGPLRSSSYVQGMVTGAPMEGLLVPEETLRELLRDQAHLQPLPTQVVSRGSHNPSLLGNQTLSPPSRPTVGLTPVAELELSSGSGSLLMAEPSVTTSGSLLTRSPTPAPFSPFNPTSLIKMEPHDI
ETV5, sequence (P41161 whole entry): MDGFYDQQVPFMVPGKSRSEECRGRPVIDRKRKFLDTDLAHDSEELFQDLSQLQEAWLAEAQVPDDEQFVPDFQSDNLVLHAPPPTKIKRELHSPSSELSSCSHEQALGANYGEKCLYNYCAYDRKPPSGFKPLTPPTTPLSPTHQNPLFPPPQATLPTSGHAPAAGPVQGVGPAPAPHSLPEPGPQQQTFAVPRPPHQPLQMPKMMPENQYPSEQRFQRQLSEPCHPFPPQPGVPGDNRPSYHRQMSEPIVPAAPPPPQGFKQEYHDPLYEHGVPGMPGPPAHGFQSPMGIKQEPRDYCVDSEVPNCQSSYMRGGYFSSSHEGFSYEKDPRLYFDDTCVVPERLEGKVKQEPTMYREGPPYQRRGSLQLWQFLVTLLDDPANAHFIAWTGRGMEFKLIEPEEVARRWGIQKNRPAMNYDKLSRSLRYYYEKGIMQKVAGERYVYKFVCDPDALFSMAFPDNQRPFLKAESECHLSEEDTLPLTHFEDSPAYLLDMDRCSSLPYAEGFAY
HSF1, sequence (Q00613 whole entry): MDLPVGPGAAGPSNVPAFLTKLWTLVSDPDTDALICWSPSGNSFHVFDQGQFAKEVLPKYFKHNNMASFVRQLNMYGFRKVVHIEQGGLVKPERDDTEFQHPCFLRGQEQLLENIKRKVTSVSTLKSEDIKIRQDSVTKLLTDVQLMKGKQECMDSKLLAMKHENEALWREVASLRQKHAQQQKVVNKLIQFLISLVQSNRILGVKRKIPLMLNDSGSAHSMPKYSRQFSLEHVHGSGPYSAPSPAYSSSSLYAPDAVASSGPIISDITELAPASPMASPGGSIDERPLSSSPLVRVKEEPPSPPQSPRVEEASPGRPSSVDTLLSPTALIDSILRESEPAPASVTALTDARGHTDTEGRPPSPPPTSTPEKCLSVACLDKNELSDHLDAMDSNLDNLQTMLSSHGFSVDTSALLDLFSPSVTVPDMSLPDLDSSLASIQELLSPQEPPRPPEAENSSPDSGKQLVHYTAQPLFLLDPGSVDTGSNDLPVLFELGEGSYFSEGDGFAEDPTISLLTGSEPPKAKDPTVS
CRX, sequence (O43186 whole entry): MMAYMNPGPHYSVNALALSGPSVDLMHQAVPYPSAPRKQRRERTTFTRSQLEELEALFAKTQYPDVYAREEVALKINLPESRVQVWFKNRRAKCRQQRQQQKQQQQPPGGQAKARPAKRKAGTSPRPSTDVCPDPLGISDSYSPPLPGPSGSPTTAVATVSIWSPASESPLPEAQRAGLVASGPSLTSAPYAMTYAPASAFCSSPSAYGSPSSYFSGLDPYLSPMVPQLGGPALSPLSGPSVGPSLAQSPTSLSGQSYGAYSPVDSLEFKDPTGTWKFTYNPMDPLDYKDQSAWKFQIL
ETV1, sequence (P50549 whole entry): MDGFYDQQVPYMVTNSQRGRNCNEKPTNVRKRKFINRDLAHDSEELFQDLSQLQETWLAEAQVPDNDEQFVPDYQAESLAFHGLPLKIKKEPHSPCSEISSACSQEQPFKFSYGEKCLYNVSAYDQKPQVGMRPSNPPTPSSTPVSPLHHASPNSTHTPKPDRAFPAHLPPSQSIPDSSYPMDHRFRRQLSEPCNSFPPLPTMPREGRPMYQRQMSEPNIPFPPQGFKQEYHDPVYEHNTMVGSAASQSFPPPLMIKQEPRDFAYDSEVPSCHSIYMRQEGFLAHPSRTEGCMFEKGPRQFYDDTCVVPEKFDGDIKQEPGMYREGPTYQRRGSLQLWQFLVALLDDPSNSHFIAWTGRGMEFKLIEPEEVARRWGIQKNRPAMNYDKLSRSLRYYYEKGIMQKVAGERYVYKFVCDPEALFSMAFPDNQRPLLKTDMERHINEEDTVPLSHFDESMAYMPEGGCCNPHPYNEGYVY

In the case of GTTTTC, the binding signal with FEV is 1.21 fold enrichment (6-mer frequency, TF over GST control); with ETV5, 1.24 fold enrichment (6-mer frequency, TF over GST control); in the test with HSF1 it was 1.13 fold enrichment (6-mer frequency, TF over GST control); with SPIC, 1.1 fold enrichment (6-mer frequency, TF over GST control); with ELF4, 1.2 fold enrichment (6-mer frequency, TF over GST control); with ETV2, 1.25 fold enrichment (6-mer frequency, TF over GST control). The binding signal with ELF3 is 1.32 fold enrichment (6-mer frequency, TF over GST control); in the test with ETV1 it was 1.13 fold enrichment (6-mer frequency, TF over GST control).
For the sequence CAAATT, the binding signal is 1.14 fold enrichment (6-mer frequency, TF over GST control) in the test with FEV; 1.2 fold enrichment (6-mer frequency, TF over GST control) with ETV5; 1.17 fold enrichment (6-mer frequency, TF over GST control) with HSF1; 1.16 fold enrichment (6-mer frequency, TF over GST control) in the test with SPIC; 1.07 fold enrichment (6-mer frequency, TF over GST control) with ELF4; 1.09 fold enrichment (6-mer frequency, TF over GST control) with ETV2. The binding signal with ELF3 is 1.17 fold enrichment (6-mer frequency, TF over GST control); with CRX, 1.12 fold enrichment (6-mer frequency, TF over GST control); in the test with ETV1 it was 1.18 fold enrichment (6-mer frequency, TF over GST control).
ACTTAG: the binding signal in the test with FEV was 1.03 fold enrichment (6-mer frequency, TF over GST control); with ETV5, 1.16 fold enrichment (6-mer frequency, TF over GST control); with HSF1 it was 1.27 fold enrichment (6-mer frequency, TF over GST control); in the test with SPIC, 1.1 fold enrichment (6-mer frequency, TF over GST control); in the test with ELF4, 1.03 fold enrichment (6-mer frequency, TF over GST control); with ETV2, 1.12 fold enrichment (6-mer frequency, TF over GST control). The binding signal with ELF3 is 1.2 fold enrichment (6-mer frequency, TF over GST control); with CRX, 1.72 fold enrichment (6-mer frequency, TF over GST control); in the test with ETV1, 1.04 fold enrichment (6-mer frequency, TF over GST control).
Regarding TGGATT, the binding signal is 1.06 fold enrichment (6-mer frequency, TF over GST control) in the test with ETV5; 1.85 fold enrichment (6-mer frequency, TF over GST control) with HSF1; 1.07 fold enrichment (6-mer frequency, TF over GST control) in the test with SPIC; 1.11 fold enrichment (6-mer frequency, TF over GST control) with ELK4; 2.46 fold enrichment (6-mer frequency, TF over GST control) with CRX.
Take ATCGTC: the binding signal was 1.02 fold enrichment (6-mer frequency, TF over GST control) with FEV; 1.06 fold enrichment (6-mer frequency, TF over GST control) with ETV5; 1.06 fold enrichment (6-mer frequency, TF over GST control) with HSF1; 1.06 fold enrichment (6-mer frequency, TF over GST control) with SPIC; 1.07 fold enrichment (6-mer frequency, TF over GST control) with ELF4; 1.02 fold enrichment (6-mer frequency, TF over GST control) with ETV2. Also, the binding signal with CRX was 1.09 fold enrichment (6-mer frequency, TF over GST control); with ETV1, 1.14 fold enrichment (6-mer frequency, TF over GST control).
In the case of CAAGAA, the binding signal was 1.09 fold enrichment (6-mer frequency, TF over GST control) with ETV5; 1.51 fold enrichment (6-mer frequency, TF over GST control) in the test with HSF1; 1.09 fold enrichment (6-mer frequency, TF over GST control) with SPIC; 1.06 fold enrichment (6-mer frequency, TF over GST control) in the test with ELF4; 1.11 fold enrichment (6-mer frequency, TF over GST control) with ELF3; 1.08 fold enrichment (6-mer frequency, TF over GST control) in the test with CRX. Besides, the binding signal with ETV1 is 1.05 fold enrichment (6-mer frequency, TF over GST control).
For ATAAGC, the binding signal with FEV was 1.02 fold enrichment (6-mer frequency, TF over GST control); with ETV5 it was 1.11 fold enrichment (6-mer frequency, TF over GST control); with HSF1 it was 1.67 fold enrichment (6-mer frequency, TF over GST control); with SPIC, 1.08 fold enrichment (6-mer frequency, TF over GST control); in the test with ELF4 it was 1.11 fold enrichment (6-mer frequency, TF over GST control); with ETV2, 1.07 fold enrichment (6-mer frequency, TF over GST control). Besides, the binding signal with ELF3 was 1.12 fold enrichment (6-mer frequency, TF over GST control); with CRX, 2.4 fold enrichment (6-mer frequency, TF over GST control); in the test with ETV1, 1.11 fold enrichment (6-mer frequency, TF over GST control).
For TGATTC, the binding signal is 1.03 fold enrichment (6-mer frequency, TF over GST control) with FEV; 1.1 fold enrichment (6-mer frequency, TF over GST control) with ETV5; 1.18 fold enrichment (6-mer frequency, TF over GST control) in the test with HSF1; 1.11 fold enrichment (6-mer frequency, TF over GST control) in the test with SPIC; 1.07 fold enrichment (6-mer frequency, TF over GST control) with ELF4; 1.03 fold enrichment (6-mer frequency, TF over GST control) in the test with ETV2. In addition, the binding signal with ELF3 was 1.12 fold enrichment (6-mer frequency, TF over GST control); with CRX it was 1.12 fold enrichment (6-mer frequency, TF over GST control); with ETV1, 1.18 fold enrichment (6-mer frequency, TF over GST control).

For the origin of these results see publication PMC7862700, “An all-to-all approach to the identification of sequence-specific readers for epigenetic DNA modifications on cytosine”.
